Measurements from PubChem BioAssay AID1981 (Southern Research Specialized Biocontainment Screening …, 2009).
The campaign covered roughly 2,200 compounds. About 480 (22%) were called active. The rule behind the calls is not given here. Not all results are given here. Entries with a potency or affinity are not part of this list.

test: S. Typhimurium GFP fluorescence dose response in modified counterscreen for PhoP regulon inhibitor project (AID 1981); settings: 4 h; series mostly up to 150 µM; inhibition: at the top concentration;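 note: 0% = induced DMSO wells and 100% = uninduced wells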

| Structure (SMILES) | inhibition |
| --- | --- |
| NNc1nc2c(-c3cccc(C(F)(F)F)c3)nnn2c2ccccc12 | 17.3% (inactive) |
| O=C(Nc1ccc(Br)cc1)c1ccc(F)c(S(=O)(=O)NCc2cccs2)c1 | -7.31% (inactive) |
| Cc1cc(C)cc(CC(Cc2nc3ccccc3[nH]2)c2nc3ccccc3[nH]2)c1 (stereo unspecified) | -0.97% (inactive) |
| O=C(/C=C/c1ccco1)NC(=S)Nc1ccc(N2CCCC2)cc1 | 3.26% (inactive) |
| Cc1cc2ncn(C3CC(=O)N(Cc4ccc(N5CCCC5=O)cc4)C3=O)c2cc1C (stereo unspecified) | -11.8% (inactive) |
| O=C(NC(=Nc1ccccc1)N1CCOCC1)Nc1ccccc1 | -10.8% (inactive) |
| Cc1ccc(NC(=O)NCC2CCN(Cc3cccc(Cl)c3)CC2)cc1Cl | 15% (inactive) |
| Cc1ccc(NC(=O)c2cc(S(=O)(=O)N3CCC4(CC3)OCCO4)ccc2F)cc1 | -7.76% (inactive) |
| COc1ccc(-c2cc(-c3ccc(OC)c(OC)c3)n[nH]2)c(O)c1 | 13.4% (inactive) |
| COc1ccc(-c2ccc(C#N)c(SCC(=O)NCCc3ccccc3)n2)cc1OC | 4.81% (inactive) |
| Cc1cc(C)n2c(SCC(=O)NCc3ccco3)nnc2n1 | -0.83% (inactive) |
| COc1ccc(C2COC(=O)C2=N)c(NC(=O)c2ccc(Cl)cc2)c1 (stereo unspecified) | -2.01% (inactive) |
| Cc1ccc(C(=O)C2COC(=O)C2)cc1 (stereo unspecified) | 17.3% (inactive) |
| COc1ccc(OC)c(C(C(=O)NCc2ccco2)N(C(=O)Cn2nnc3ccccc32)C(C)C)c1 (stereo unspecified) | 7.56% (inactive) |
| Cc1ccc(NC(=O)COc2ncnc3c(Cl)cc(Cl)cc23)cc1[N+](=O)[O-] | -16.4% (inactive) |
| O=C(NCc1cccnc1)c1ccc(Cl)cc1[N+](=O)[O-] | 0.21% (inactive) |
| Cc1ccc(C)c(NC(=S)NCCSc2ccc(Cl)cc2)c1 | -11.1% (inactive) |
| O=C1c2cccc(OCC(=O)N3N=C(c4cccs4)CC3c3ccc(F)cc3)c2CCN1Cc1cccnc1 (stereo unspecified) | 13.8% (inactive) |
| Cc1ccc(NS(=O)(=O)c2ccc(N3C(=O)CCC3=O)cc2)cc1 | -4.31% (inactive) |
| CCOc1ccc(NC(=O)Nc2cccs2)cc1 | 6.84% (inactive) |
| CC(C)CCNC(=O)C12CN(Cc3ccccc3)CC1C(c1cccc([N+](=O)[O-])c1)=NO2 (stereo unspecified) | -8.23% (inactive) |
| O=C(Nc1cc(C(F)(F)F)ccc1Cl)C(NCc1ccccc1)c1ccccc1 (stereo unspecified) | -8.13% (inactive) |

| Structure (SMILES) | inhibition |
| --- | --- |
| Cc1oc(CC(C)C)c(CN)c1C(=O)O | 12.2% (inactive) |
| CCOC(=O)C1=C(C)NC(=O)NC1c1c(OCC(=O)N2CCCCC2)ccc2ccccc12 (stereo unspecified) | -15.9% (inactive) |
| COc1ccc(C2=NOC(C(=O)Nc3ccc(C)cc3)C2)cc1OC (stereo unspecified) | 0.99% (inactive) |
| Cc1cc([N+](=O)[O-])cc2ncccc12 | 12.3% (inactive) |
| C=CCn1c(SCCOc2ccc(OC)cc2)nnc1C(C)NC(=O)c1ccc(OC)cc1 (stereo unspecified) | -2.1% (inactive) |
| COc1ccc(-n2c(CNc3ccc(C)cc3)nnc2SCc2ccccc2)cc1 | -15.6% (inactive) |
| Cc1ccc2nc(SCC(=O)c3c(C)[nH]c4ccccc34)[nH]c2c1 | 1.78% (inactive) |
| CCOC(=O)c1c(-c2ccc(C)o2)csc1N | -4.43% (inactive) |
| CCOC(=O)c1ccccc1C(=O)N1CCOCCOCCOCC1 | 4.51% (inactive) |
| O=C1N2CCCc3cccc(c32)C12Nc1ccccc1S2 (stereo unspecified) | -10.7% (inactive) |
| N/C(=N\OC(=O)c1cccs1)C1(c2ccc(Cl)cc2Cl)CC1 | -5.97% (inactive) |
| Nc1c(C(=O)Nc2ccc(F)cc2)sc2nc(-c3ccco3)ccc12 | 6.83% (inactive) |
| CCOc1ccc(N/C=C/C(=O)c2ccc(OC)cc2)c([N+](=O)[O-])c1 | -20% (inactive) |
| CCCCCCOC(=O)Sc1nc2ccccc2o1 | -4.37% (inactive) |
| CCCCOC(=O)CSc1nc2c(c(=O)[nH]c(=O)n2C)n1C/C=C(\C)Cl | -16% (inactive) |
| O=S1(=O)C=CC(Nc2ccccc2)C1 (stereo unspecified) | 19% (inactive) |
| C=CCNC(=O)C(=O)NN=C1CCN(C)CC1 | -15.8% (inactive) |
| COc1cccc(C(=O)Oc2c(CN3CCOCC3)cc(Cl)c3cccnc23)c1 | 14.8% (inactive) |
| COc1ccc2nc(NC(=O)C3CCCN3S(=O)(=O)c3ccc(C)cc3)sc2c1 (stereo unspecified) | -19.9% (inactive) |
| c1ccc2[nH]c(CSc3nccs3)nc2c1 | 3.16% (inactive) |
| CC(=O)c1ccc(NC(=S)NC(NC(=O)c2ccco2)C(Cl)(Cl)Cl)cc1 (stereo unspecified) | 22.7% (inactive) |
| CN(C)c1ccc([C@@H]2[C@@H]([N+](=O)[O-])[C@H]3C=Cc4ccccc4N3[C@H]2C(=O)c2ccc(Cl)cc2)cc1 | 19.8% (inactive) |

| Structure (SMILES) | inhibition |
| --- | --- |
| O=C(O)c1cc(O)c2c(c1)[C@@H]([C@H]1c3cc(C(=O)O)cc(O)c3C(=O)c3c(O[C@@H]4O[C@H](CO)[C@@H](O)[C@H](O)[C@H]4O)cccc31)c1cccc(OC3O[C@H](CO)[C@@H](O)[C@H](O)[C@H]3O)c1C2=O (stereo partly specified) | 18.6% (inactive) |
| O=C(CCN1C(=O)C2C3C=CC(C3)C2C1=O)N1CCN(c2cccc(Cl)c2)CC1 (stereo unspecified) | -1.12% (inactive) |
| CCCOc1ccc(C2NC(=S)NC(c3ccccc3)=C2C(=O)Nc2ccc(C)cc2)cc1OC (stereo unspecified) | 0.31% (inactive) |
| CCOC(=O)c1c(C)[nH]c(C)c1C(=O)COC(=O)/C=C/c1cccc(F)c1 | -26.2% (inactive) |
| c1ccc2c3c([nH]c2c1)-c1[nH]ncc1CC3 | -9.62% (inactive) |
| COc1ccc(CCN2CC3=C(C2=O)C(c2ccccc2)NC(=O)N3C)cc1OC (stereo unspecified) | -24.7% (inactive) |
| CC1CCN(S(=O)(=O)c2cccc(C(=O)N(C)C3CCS(=O)(=O)C3)c2)CC1 (stereo unspecified) | -5.95% (inactive) |
| COc1ccc(O)c(/C=c2/sc3nc4cc(C)c(C)cc4n3c2=O)c1 | -26.9% (inactive) |
| CC(=O)Nc1cccc(OCC(=O)Nc2ccc(F)cc2)c1 | -10.3% (inactive) |
| O=C1CSc2ccccc2N1Cc1ccc(F)cc1 | -15.2% (inactive) |
| COc1ccccc1N1CCN(C(CNS(=O)(=O)c2ccccc2)c2cccnc2)CC1 (stereo unspecified) | -4.62% (inactive) |
| CN1CCN(C(c2cccc(C(F)(F)F)c2)c2nnnn2C(C)(C)C)CC1 (stereo unspecified) | -4.85% (inactive) |
| CC(=O)c1cccc(NC(=O)Nc2cc3sccc3n2C)c1 | -13.4% (inactive) |
| O=C(CN1C(=O)COc2ccccc21)Nc1ccc(F)cc1 | -0.13% (inactive) |
| O=C(O)C1CC=CCC1C(=O)NC12CC3CC(CC(C3)C1)C2 (stereo unspecified) | -9.99% (inactive) |
| CSCCC(NC(=O)c1cccc(C)c1)C(=O)OCC(=O)NC(=O)c1cccn1C (stereo unspecified) | -17% (inactive) |
| CCOC(=O)C1=C(c2ccccc2)N=C2SCC(=O)N2C1c1ccc(O)c(OC)c1 (stereo unspecified) | 22.2% (inactive) |
| COC(=O)Cn1cc(C(=O)c2ccco2)c2ccccc21 | -3.32% (inactive) |
| CCCCn1cnc2sc(-c3ccccc3)cc2c1=O | -2.46% (inactive) |
| Cc1cc2oc(=O)cc(CSc3nc(N)cc(N)n3)c2cc1C | 4.49% (inactive) |
| CC1CCN(c2ccc(NC(=S)NC(=O)c3ccc(-c4cccc([N+](=O)[O-])c4)o3)cc2)CC1 | 0.2% (inactive) |
| COc1ccc(-c2csc(Nc3cccnc3)n2)cc1 | -13.4% (inactive) |
